Assay [1] in a line: sensitizers of A549 cells to miR-34 induction, primary screen, imaging, A549 dox-inducible miR-34, nuclei and caspase counts (AID 1347080;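 active = compounds whose cell count with miR-34 switched on is under 0.7 times the count with it off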). Conditions: A549 miR-34 inducible, Hoechst nuclei count, 48 h.
A short description of assay [2]: survival rescue of mitochondrial mutant cells in low glucose, primary screen, MELAS cybrids, Rieske KO mouse fibroblasts, CellTiter-Glo (AID 1508586).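 Also: z relative to plate mean and SD of compound and empty wells.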
[3] abbreviates: stronger effect = lower value, cell number ratio, induced over uninduced.
Where [4] appears, read: measured here: relative caspase fold change +Dox/-Dox.
The mark [5] stands for this setting: measured here: total cells with miR-34 induction, stronger effect = lower value.
Setting [6] is: measured here: total cells without miR-34 induction.
Setting [7] is: MELAS cybrid survival, CellTiter-Glo 48 h, stronger effect = higher value.
Where [8] appears, read: Rieske KO mouse fibroblast survival, CellTiter-Glo 72 h.

Active and inactive are the calls of the source.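 The calls were made as follows, unless noted: active = mean z-score across replicates of 1.96 or higher in either the MELAS or the Rieske mutant cell line; inactive = the rest.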

Here are results for 21 molecules from PubChem BioAssay.
Also: test concentration not given here.

As for `COc1cc(CCc2cc(NC(=O)c3ccc(N4CC(C)NC(C)C4)cc3)n[nH]2)cc(OC)c1` (stereo unspecified), the fold change in assay [1] (setting [3]) is 0.767 (inactive); in assay [1] (setting [4]), 0.948. For the same molecule, the cell count in assay [1] (setting [5]) was determined as 4590; in assay [1] (setting [6]), 5980. Also, the z-score in assay [2] (setting [7]) was -0.509 (inactive); in assay [2] (setting [8]), -1.9.
Turning to `CNCc1ccc(C)c(NC(=O)c2ccc(Nc3nc(-c4ccccc4)c4ccccc4n3)cc2)c1`, the fold change in assay [1] (setting [3]) was 0.989 (inactive); in assay [1] (setting [4]) it was 0.59. Further, the cell count in assay [1] (setting [5]) amounted to 6570; in assay [1] (setting [6]), 6650. Besides, the z-score is -0.615 (inactive) in assay [2] (setting [7]) and -0.107 in assay [2] (setting [8]).
As for `CC(C)c1ccc(NC(=O)Cn2cnc3c2c(=O)n(C)c(=O)n3C)cc1`, the fold change is 0.933 (inactive) in assay [1] (setting [3]) and 1.42 in assay [1] (setting [4]). The cell count in assay [1] (setting [5]) was 7540; in assay [1] (setting [6]) it was 8090. Further, the z-score in assay [2] (setting [7]) was 0.298 (inactive); in assay [2] (setting [8]) it was -0.444.
Regarding `COc1ccc(CC(NC(=O)C(C)NC(=O)CN2CCOCC2)C(=O)NC(Cc2ccccc2)C(=O)[C@]2(C)CO2)cc1` (stereo partly specified), the results for the fold change in assay [1] (setting [3]) and in assay [1] (setting [4]) were 1.43 (inactive) and 1, respectively. The cell count stood at 990 in assay [1] (setting [5]) and 690 in assay [1] (setting [6]). The z-score was -0.544 (inactive) in assay [2] (setting [7]) and -7.62 in assay [2] (setting [8]).
On to `CC1OC(Oc2c(-c3cc(O)c(O)c(O)c3)oc3cc(O)cc(O)c3c2=O)C(O)C(O)C1O` (stereo unspecified), for which the fold change is 0.976 (inactive) in assay [1] (setting [3]) and 1.01 in assay [1] (setting [4]). Moreover, the cell count in assay [1] (setting [5]) was 8230; in assay [1] (setting [6]) it was 8430. Besides, the z-score in assay [2] (setting [7]) was -0.43 (inactive); in assay [2] (setting [8]), -0.277.
Regarding `CCCC(NC(=O)C1[C@H]2CCC[C@H]2CN1C(=O)C(NC(=O)C(NC(=O)c1cnccn1)C1CCCCC1)C(C)(C)C)C(=O)C(=O)NC1CC1` (stereo partly specified), the fold change in assay [1] (setting [3]) is 0.872 (inactive); in assay [1] (setting [4]) it was 1.37. Further, the figures for the cell count in assay [1] (setting [5]) and in assay [1] (setting [6]) were 5460 and 6260, respectively. Moreover, the z-score was -0.469 (inactive) in assay [2] (setting [7]) and 0.214 in assay [2] (setting [8]).
In the case of `COCCOC(=O)C1=C(C)NC(C)=C(C(=O)OCC=Cc2ccccc2)C1c1cccc([N+](=O)[O-])c1` (stereo unspecified), the values for the fold change in assay [1] (setting [3]) and in assay [1] (setting [4]) were 1.06 (inactive) and 0.275, respectively. The cell count is 6590 in assay [1] (setting [5]) and 6240 in assay [1] (setting [6]). The z-score in assay [2] (setting [7]) was -0.669 (inactive); in assay [2] (setting [8]), 0.105.
With `N=c1ccn2c(n1)OC1C(O)C(CO)OC12` (stereo unspecified), the values for the fold change in assay [1] (setting [3]) and in assay [1] (setting [4]) were 1.07 (inactive) and 0.814, respectively. The cell count in assay [1] (setting [5]) stood at 2350; in assay [1] (setting [6]) it was 2200. Besides, the z-score in assay [2] (setting [7]) was 0.074 (inactive); in assay [2] (setting [8]), 0.000793.
On to `CC1(C)S[C@H]2C(NC(=O)C(NC(=O)N3CCN(S(C)(=O)=O)C3=O)c3ccccc3)C(=O)N2C1C(=O)O` (stereo partly specified), for which the fold change was 0.882 (inactive) in assay [1] (setting [3]) and 0.658 in assay [1] (setting [4]). The cell count in assay [1] (setting [5]) came to 7720; in assay [1] (setting [6]) it was 8750. The z-score in assay [2] (setting [7]) was -0.292 (inactive); in assay [2] (setting [8]), -0.225.
With `CCOC(=O)C(CCc1ccccc1)NC(C)C(=O)N1CCCC1C(=O)O` (stereo unspecified), the results for the fold change in assay [1] (setting [3]) and in assay [1] (setting [4]) were 0.954 (inactive) and 0.968, respectively. Also, the cell count in assay [1] (setting [5]) stood at 7520; in assay [1] (setting [6]), 7880. Also, the z-score was -0.0746 (inactive) in assay [2] (setting [7]) and -0.409 in assay [2] (setting [8]).
As to `CCCCC(=O)OC1CC[C@H]2[C@@H]3CCc4cc(O)ccc4[C@@H]3CC[C@]12C` (stereo partly specified), the fold change in assay [1] (setting [3]) is 0.855 (inactive); in assay [1] (setting [4]), 0.887. In addition, the cell count in assay [1] (setting [5]) worked out at 7760; in assay [1] (setting [6]), 9080. Moreover, the z-score in assay [2] (setting [7]) was -0.195 (inactive); in assay [2] (setting [8]), -0.141.
For the molecule `CC(O)[C@@H]1C(=O)N2C(C(=O)O)=C(SC3CNC(CNS(N)(=O)=O)C3)C(C)[C@@H]12` (stereo partly specified), the fold change in assay [1] (setting [3]) was 0.983 (inactive); in assay [1] (setting [4]), 0.831. Further, the cell count in assay [1] (setting [5]) came out at 7900; in assay [1] (setting [6]) it was 8030. The z-score is -0.367 (inactive) in assay [2] (setting [7]) and -0.0647 in assay [2] (setting [8]).
As to `C[C@H]1CC[C@H]2[C@@H](C)C(OC(=O)CCC(=O)O)O[C@H]3O[C@@]4(C)CC[C@@H]1[C@]32OO4` (stereo partly specified), the fold change in assay [1] (setting [3]) was 0.953 (inactive); in assay [1] (setting [4]), 0.708. Further, the cell count in assay [1] (setting [5]) is 4220; in assay [1] (setting [6]), 4430. Also, the values for the z-score in assay [2] (setting [7]) and in assay [2] (setting [8]) were -0.298 (inactive) and -0.0832, respectively.
For `CCCSc1nc(NC2CC2c2ccc(F)c(F)c2)c2nnn(C3CC(OCCO)C(O)C3O)c2n1` (stereo unspecified), the results for the fold change in assay [1] (setting [3]) and in assay [1] (setting [4]) were 0.894 (inactive) and 0.998, respectively. The cell count in assay [1] (setting [5]) turned out to be 6430; in assay [1] (setting [6]), 7190. The z-score in assay [2] (setting [7]) was -0.266 (inactive); in assay [2] (setting [8]), -0.123.
For `O=C(c1ccccc1)c1ccc2nc(NC(=O)c3csc(C4CCN(c5ncnc6ccsc56)CC4)n3)[nH]c2c1`, the fold change is 1.1 (inactive) in assay [1] (setting [3]) and 0.341 in assay [1] (setting [4]). The cell count in assay [1] (setting [5]) was 2690; in assay [1] (setting [6]), 2460. Moreover, the values for the z-score in assay [2] (setting [7]) and in assay [2] (setting [8]) were -0.654 (inactive) and -0.043, respectively.
In the case of `CC1CC[C@]2(C(=O)O)CC[C@]3(C)C(=CC[C@H]4[C@@]5(C)CC(O)C(O)[C@@](C)(CO)[C@@H]5CC[C@]43C)[C@H]2C1C` (stereo partly specified), the fold change was 0.88 (inactive) in assay [1] (setting [3]) and 0.855 in assay [1] (setting [4]). In addition, the values for the cell count in assay [1] (setting [5]) and in assay [1] (setting [6]) were 8330 and 9460, respectively. In addition, the z-score in assay [2] (setting [7]) was -0.312 (inactive); in assay [2] (setting [8]), 0.68.
Turning to `Cc1[nH]c2ccccc2c1C1=C(NCCc2ccc(F)cc2)C(=O)N(C)C1=O`, the figures for the fold change in assay [1] (setting [3]) and in assay [1] (setting [4]) were 0.916 (inactive) and 0.466, respectively. The figures for the cell count in assay [1] (setting [5]) and in assay [1] (setting [6]) were 2210 and 2410, respectively. Further, the z-score in assay [2] (setting [7]) is -0.365 (inactive); in assay [2] (setting [8]) it was 1.08.
Turning to `O=C(C=Cc1ccccc1)NC(NC(=S)Nc1ccc(Cl)cc1)C(Cl)(Cl)Cl` (stereo unspecified), the fold change in assay [1] (setting [3]) is 0.995 (inactive); in assay [1] (setting [4]), 0.524. For the same molecule, the results for the cell count in assay [1] (setting [5]) and in assay [1] (setting [6]) were 2510 and 2520, respectively. The z-score in assay [2] (setting [7]) was -0.431 (inactive); in assay [2] (setting [8]), -0.459.
For `CCC(C(C)O)n1ncn(-c2ccc(N3CCN(c4ccc(OCC5CO[C@@](Cn6cncn6)(c6ccc(F)cc6F)C5)cc4)CC3)cc2)c1=O` (stereo partly specified), the fold change was 1.04 (inactive) in assay [1] (setting [3]) and 0.726 in assay [1] (setting [4]). For the same molecule, the cell count is 4300 in assay [1] (setting [5]) and 4130 in assay [1] (setting [6]). The results for the z-score in assay [2] (setting [7]) and in assay [2] (setting [8]) were -0.325 (inactive) and 0.236, respectively.
As to `COC(=O)C1C(O)CC[C@H]2CN3CCc4c([nH]c5ccccc45)[C@@H]3C[C@H]12` (stereo partly specified), the fold change in assay [1] (setting [3]) was 0.892 (inactive); in assay [1] (setting [4]), 0.762. In addition, the cell count in assay [1] (setting [5]) stood at 8840; in assay [1] (setting [6]), 9910. The z-score in assay [2] (setting [7]) is -0.303 (inactive); in assay [2] (setting [8]) it was 0.721.
For the molecule `CCNc1nc(Nc2cc(F)c(C(=O)N3CCOCC3)cc2OC)ncc1C(F)(F)F`, the fold change in assay [1] (setting [3]) was 0.9 (inactive); in assay [1] (setting [4]), 0.418. For the same molecule, the cell count in assay [1] (setting [5]) was 8080; in assay [1] (setting [6]), 8970. Besides, the results for the z-score in assay [2] (setting [7]) and in assay [2] (setting [8]) were -0.325 (inactive) and -0.142, respectively.
